A selection follows.
aSyn 5UTR act – Activators via SNCA 5'UTR binding, MLPCN; alpha-synuclein 5'UTR reporter, activators screen; activity score, % (tested at 7.5 µM), hits read low; hit rate 7.1% among 300,000; in the data active = activity score below about -60%
Numbers stand for hits; – = inactive.

SMILES | aSyn 5UTR act
C=C1C[C@@H]2[C@H](CC[C@]3(C)C(=O)CC[C@@H]23)[C@@]2(C)C=CC(=O)C=C12 | -141
Clc1ccccc1Nc1ncnc(-n2cccc2)n1 | -160
CCCCCn1c(=O)c(C(=O)Nc2ccccc2S(N)(=O)=O)c(O)c2ccccc21 | –
CNC(=O)Oc1ccc(-c2cn3cc(C)ccc3n2)cc1 | –
C[N+]1=C(/C=C/Nc2ccccc2)C(C)(C)c2ccccc21 | -93
COc1ccc(C2NCc3ccc4c(c3-n3cccc32)OCO4)cc1O (stereo not given) | –
CC12CC[C@H]3[C@@H](CCC4(O)C[C@H](O)CCC34/C=N/NC(=O)c3ccccc3[N+](=O)[O-])C1(O)CCC2C1=CC(=O)OC1 (stereo not given in full) | –
C=CCN=C(SCC(=O)c1ccc(Cl)cc1)c1c(O)n(C)c(=O)n(C)c1=O | -71
CCCCCn1c(=O)c(C(=O)Nc2cnccn2)c(O)c2ccccc21 | –
Cc1ccc2cc(C=C(C#N)C#N)c(Cl)nc2c1 | -79
CN1C(=O)/C(=C/c2ccc(N3CCCCCC3)o2)C(=O)NC1=S | -186
Cc1cc(OCCN2CC2)c2ccccc2n1 | -73
Cc1ccc2nc(N3CCN(C)CC3)[nH]c2c1 | -96
CC(C)(C)c1ccc(C(=O)C2CCCN(C3CCC3)C2)cc1 (stereo not given) | -72
CCn1nc(-c2ccccc2)nc2c(=O)n(C)c(=O)nc1-2 | -84
COC(=O)C1CN(C#N)N(c2ccc(Cl)cc2)C12c1ccccc1-c1ccccc12 (stereo not given) | –
O=C1NC(=O)N(Cc2ccco2)C(=O)/C1=C/C=C/c1ccco1 | -288
CCC(C)/C=C(C)/C=C/C1=CC2=C(Cl)C(=O)C(C)(OC(C)=O)C(=O)C2=CO1 (stereo not given) | -96
CC(C)(C)c1ccc(CSc2cnn(C(C)(C)C)c(=O)c2Cl)cc1 | –
COc1ccc(NC2=NC(C)(C)CS2)cc1 | -140
Nc1c2c(nc3sc4c(c13)CCCC4)CCCCC2 | -170
CC/C(=N\N1CCCCC1)c1c(O)[nH]c(=O)[nH]c1=O | –
O=C1C(=O)c2ccccc2-c2ccccc21 | –
CC(=O)O[C@@]12CO[C@@H]1C[C@H](O)[C@@]1(C)C(=O)[C@H](O)C3=C(C)[C@@H](OC(=O)[C@H](O)[C@@H](NC(=O)c4ccccc4)c4ccccc4)C[C@@](O)([C@@H](OC(=O)c4ccccc4)C12)C3(C)C (stereo not given in full) | –
Nc1c(C(=O)NCc2ccco2)c2nc3ccccc3nc2n1CCN1CCCCC1 | -103
SMILES | aSyn 5UTR act
COc1ccc(/C=C/C2=CCN(C)CC2)cc1 | -79
O=C(C1CC(c2ccc(F)cc2)=NO1)N1CCC2(CC1)OCCO2 (stereo not given) | -127
COC(=O)C(O)(c1ccc(NC(=S)NC(=O)c2ccccc2)cc1)C(F)(F)F (stereo not given) | -80
Cc1ccc(C[n+]2c(-c3ccc(C)cc3)cc(-c3ccc(C)cc3)cc2-c2ccc(C)cc2)cc1 | –
COc1cc2c(c(OC)c1OC)-c1ccc(O)c(=O)cc1C(NC(C)=O)CC2 (stereo not given) | –
O=C1NC(=O)C(=Cc2cccc(OCCOc3ccccc3)c2)C(=O)N1 | -87
O=C(c1ccc2c(c1)ncn2C1CCCCC1)N1CCC2(CC1)OCCO2 | -171
O=C(Nc1ccc(Cl)c(Cl)c1)c1ccco1 | -170
O=C(c1ccccc1)C(CN1CCCC1)c1ccccc1 (stereo not given) | -77
C=CCN1C(=O)NC(=O)/C(=C/C=C/c2ccccc2)C1=O | -69
CC1Oc2cc3c(-c4c(O)cc(O)c5c(O)c6c(cc45)OC(C)C(C)C6=O)c(O)cc(O)c3c(O)c2C(=O)C1C (stereo not given) | –
CCCCc1nc2ccccc2c(=O)n1-c1ccccc1[N+](=O)[O-] | -73
CN1CCN(c2ccc3c(c2)S(=O)(=O)c2ccccc2C3=O)CC1 | -112
CCCCCCCSc1cc(OC)c(CCN(C)C)cc1OC | –
Cc1cc([N+](=O)[O-])c2ccccc2[n+]1[O-] | –
CC1(C)CN=C(NCc2ccccc2Cl)S1 | -92
O=C1NC(=O)C(CCc2ccncc2)(Cc2cccc(Cl)c2Cl)C(=O)N1c1ccc(Br)cc1 (stereo not given) | –
CN1C(=O)C(=Cc2ccc(OCCN(C)c3ccccn3)cc2)C(=O)N(C)C1=O | -82
CN(C)c1ccc(/C=C/[N+](=O)[O-])cc1 | -74
CCOC(=O)c1cc2c(cn1)[nH]c1ccccc12 | -142
CC(C)(C)c1ccc(C(=O)C2CCCN(Cc3ccon3)C2)cc1 (stereo not given) | -124
Nc1c2c(nc3sc4c(c13)CCCC4)CCCC2 | -118
COc1cc(C=C2C(=O)NC(=O)NC2=O)ccc1OS(=O)(=O)c1ccccc1[N+](=O)[O-] | -96
C[C@H]1CCC[C@@H](O)CCC/C=C/c2cc(O)cc(O)c2C(=O)O1 | -170
C=C(C=O)C[C@@H]1C[C@H](O)C2OC3C[C@]4(C)OC5/C=C\CC6OC7C(CC=CCC6OC5CCCC4OC3CC2O1)OC1CC2OC3CC(=O)OC3C[C@@H](C)C[C@@]2(C)OC1C[C@@H]7C (stereo not given in full) | –
O=c1c2ccccc2[nH]c(=S)n1-c1ccc2c(c1)OCCO2 | -105
